Data on ten compounds can be found in ChEMBL document CHEMBL3988442, “University of Dundee, Small-Polar-MMV Screening Library” (2021).

For some of these results: Entries with a potency or affinity are not part of this list.

What all share (set-up): scale not given: direction of the effect not stated beside the values
The target of experiment [1] is Protein translocase subunit SecA (Escherichia coli (strain K12)) (UniProt P10408). As to the kind of experiment: Assay to Identify E. coli SecA ATPase Inhibitors. To be noted: 30 µM. The class given is functional.
Sequence of Protein translocase subunit SecA (Escherichia coli (strain K12)) (P10408 whole entry): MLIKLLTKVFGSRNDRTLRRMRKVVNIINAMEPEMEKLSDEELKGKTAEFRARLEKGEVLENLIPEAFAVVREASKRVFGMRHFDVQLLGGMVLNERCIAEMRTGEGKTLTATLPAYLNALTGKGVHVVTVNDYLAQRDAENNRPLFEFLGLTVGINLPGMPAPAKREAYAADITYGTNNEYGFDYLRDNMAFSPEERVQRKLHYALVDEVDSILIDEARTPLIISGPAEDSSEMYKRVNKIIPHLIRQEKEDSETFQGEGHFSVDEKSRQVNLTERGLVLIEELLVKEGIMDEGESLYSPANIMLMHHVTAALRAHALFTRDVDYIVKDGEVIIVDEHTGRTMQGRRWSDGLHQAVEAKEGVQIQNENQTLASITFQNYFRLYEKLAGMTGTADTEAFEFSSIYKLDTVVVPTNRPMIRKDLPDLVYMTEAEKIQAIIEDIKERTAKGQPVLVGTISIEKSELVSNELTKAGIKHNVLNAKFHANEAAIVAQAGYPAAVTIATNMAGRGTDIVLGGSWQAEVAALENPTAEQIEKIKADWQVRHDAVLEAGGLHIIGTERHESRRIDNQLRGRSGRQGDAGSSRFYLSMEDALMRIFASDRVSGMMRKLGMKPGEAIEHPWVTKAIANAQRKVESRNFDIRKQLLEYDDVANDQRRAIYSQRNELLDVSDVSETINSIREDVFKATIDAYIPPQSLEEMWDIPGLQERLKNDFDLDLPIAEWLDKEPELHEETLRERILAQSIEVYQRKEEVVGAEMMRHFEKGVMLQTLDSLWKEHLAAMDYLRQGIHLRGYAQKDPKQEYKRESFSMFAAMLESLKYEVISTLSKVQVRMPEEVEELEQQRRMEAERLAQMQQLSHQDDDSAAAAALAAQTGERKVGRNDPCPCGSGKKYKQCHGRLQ
For experiment [2], the target named is T1, Ubiquitin-activating enzyme e1, putative (Leishmania donovani (strain BPK282A1)) (UniProt E9BSI1).
T1 sequence (whole entry): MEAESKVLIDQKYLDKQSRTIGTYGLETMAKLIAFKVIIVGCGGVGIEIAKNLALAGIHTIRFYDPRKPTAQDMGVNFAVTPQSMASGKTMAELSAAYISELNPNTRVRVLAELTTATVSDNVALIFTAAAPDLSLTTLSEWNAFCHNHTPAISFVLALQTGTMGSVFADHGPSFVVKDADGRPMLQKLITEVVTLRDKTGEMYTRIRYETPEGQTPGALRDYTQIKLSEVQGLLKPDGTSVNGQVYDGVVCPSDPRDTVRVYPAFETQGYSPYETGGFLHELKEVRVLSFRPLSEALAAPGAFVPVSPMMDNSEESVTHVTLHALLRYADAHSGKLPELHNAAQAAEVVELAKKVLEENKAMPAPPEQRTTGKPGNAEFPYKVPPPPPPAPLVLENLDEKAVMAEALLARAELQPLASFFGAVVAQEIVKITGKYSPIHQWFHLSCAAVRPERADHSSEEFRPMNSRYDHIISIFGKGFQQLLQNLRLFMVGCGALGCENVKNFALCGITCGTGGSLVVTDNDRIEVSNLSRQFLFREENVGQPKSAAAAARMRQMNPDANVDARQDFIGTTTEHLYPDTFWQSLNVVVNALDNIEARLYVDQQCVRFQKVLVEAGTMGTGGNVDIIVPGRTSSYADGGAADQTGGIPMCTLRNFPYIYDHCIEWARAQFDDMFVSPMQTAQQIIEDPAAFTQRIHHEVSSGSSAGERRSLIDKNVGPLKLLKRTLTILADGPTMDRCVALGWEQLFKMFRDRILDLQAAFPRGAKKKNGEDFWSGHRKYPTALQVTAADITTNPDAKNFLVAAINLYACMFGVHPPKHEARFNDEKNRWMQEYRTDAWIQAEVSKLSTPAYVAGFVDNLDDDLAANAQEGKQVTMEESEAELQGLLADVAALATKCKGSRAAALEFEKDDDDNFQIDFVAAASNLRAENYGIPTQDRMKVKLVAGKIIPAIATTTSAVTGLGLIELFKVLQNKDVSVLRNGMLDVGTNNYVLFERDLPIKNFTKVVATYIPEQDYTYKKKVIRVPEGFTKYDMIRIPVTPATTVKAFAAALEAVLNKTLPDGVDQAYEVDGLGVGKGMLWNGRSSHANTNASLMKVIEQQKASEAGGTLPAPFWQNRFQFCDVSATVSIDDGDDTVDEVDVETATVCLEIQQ
As to the kind of experiment: Leishmania donovani Ubiquitin Activating Enzyme (LdE1). The class given is functional. To be noted: 30 µM.

The target of experiment [3] is Sialic acid-binding Ig-like lectin 9 (Homo sapiens) (UniProt Q9Y336). As to the kind of experiment: Hs-Siglec9 ALPHAscreen SOP 20170721. To be noted: 10 µM. For orientation: Bead proximity is the source of the signal in Alpha formats.
Sequence of Sialic acid-binding Ig-like lectin 9 (Homo sapiens) (Q9Y336 whole entry): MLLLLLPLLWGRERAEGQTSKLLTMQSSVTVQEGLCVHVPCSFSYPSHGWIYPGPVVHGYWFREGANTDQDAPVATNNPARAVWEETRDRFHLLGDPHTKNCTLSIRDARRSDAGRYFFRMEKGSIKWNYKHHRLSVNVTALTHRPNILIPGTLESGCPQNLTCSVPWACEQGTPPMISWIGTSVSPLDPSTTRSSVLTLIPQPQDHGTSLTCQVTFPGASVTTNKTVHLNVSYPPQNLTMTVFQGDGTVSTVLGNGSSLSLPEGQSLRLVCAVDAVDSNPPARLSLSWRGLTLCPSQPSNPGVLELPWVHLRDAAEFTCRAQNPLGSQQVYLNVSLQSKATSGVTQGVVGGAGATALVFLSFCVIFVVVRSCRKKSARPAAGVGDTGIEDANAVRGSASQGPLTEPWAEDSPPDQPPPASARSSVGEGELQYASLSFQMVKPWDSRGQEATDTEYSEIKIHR
Experiment [4] deals with Trypanosoma cruzi. Description: Trypanosoma cruzi phosphomannomutase and mannose-1-phosphate guanylyltransferase assay. In kind it is functional. As to conditions: 10 µM.
Experiment [5] deals with T2, Arginase-2, mitochondrial (Homo sapiens) (UniProt P78540).
T2 sequence (whole entry): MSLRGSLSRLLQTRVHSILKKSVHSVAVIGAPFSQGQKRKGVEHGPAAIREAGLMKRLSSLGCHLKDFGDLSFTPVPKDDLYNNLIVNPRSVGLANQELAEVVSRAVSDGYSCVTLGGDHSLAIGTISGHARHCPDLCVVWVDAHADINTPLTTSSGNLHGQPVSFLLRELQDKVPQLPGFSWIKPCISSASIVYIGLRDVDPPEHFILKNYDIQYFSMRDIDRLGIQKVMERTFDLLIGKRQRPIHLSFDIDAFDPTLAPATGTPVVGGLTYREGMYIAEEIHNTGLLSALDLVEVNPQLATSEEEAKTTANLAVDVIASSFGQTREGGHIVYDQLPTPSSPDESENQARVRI
As to the kind of experiment: in vitro enzyme assay to detect the production of urea directly proportional to the activity of Arginase II. Further: in the data most compounds retested in dose-response had high values. In kind it is functional. As to conditions: 33.3 µM.

In experiment [6] the target is T3, Proteasome subunit beta (Trypanosoma cruzi) (UniProt O96673).
T3 sequence (whole entry): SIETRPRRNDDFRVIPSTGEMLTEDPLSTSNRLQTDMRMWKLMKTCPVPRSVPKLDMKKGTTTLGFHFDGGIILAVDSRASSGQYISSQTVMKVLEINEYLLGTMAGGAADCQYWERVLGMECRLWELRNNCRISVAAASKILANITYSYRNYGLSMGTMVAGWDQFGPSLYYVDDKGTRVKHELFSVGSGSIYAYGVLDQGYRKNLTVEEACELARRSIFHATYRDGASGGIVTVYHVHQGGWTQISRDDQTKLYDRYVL
Description: Trypanosoma cruzi proteasome chymotrypsin-like activity (TcProtChymo) assay. Further: in the data most compounds retested in dose-response had high values. As to conditions: 9.37 µM. In kind it is functional.

Experiment [7] is filed under the species Homo sapiens. Description: To identify inhibition of the IFN signalling (Jak-Stat) pathway via expression of an eGFP reporter gene under the control of an IFN-stimulated response element (ISRE) containing MxA promoter. The class given is functional. To be noted: 30 µM. A general note: Reporter assays use an easily measured gene product as a stand-in for the process of interest.

The target of experiment [8] is T4, Tyrosyl-tRNA synthetase, putative (Trypanosoma cruzi (strain CL Brener)) (UniProt Q4DSP6).
T4 sequence (whole entry): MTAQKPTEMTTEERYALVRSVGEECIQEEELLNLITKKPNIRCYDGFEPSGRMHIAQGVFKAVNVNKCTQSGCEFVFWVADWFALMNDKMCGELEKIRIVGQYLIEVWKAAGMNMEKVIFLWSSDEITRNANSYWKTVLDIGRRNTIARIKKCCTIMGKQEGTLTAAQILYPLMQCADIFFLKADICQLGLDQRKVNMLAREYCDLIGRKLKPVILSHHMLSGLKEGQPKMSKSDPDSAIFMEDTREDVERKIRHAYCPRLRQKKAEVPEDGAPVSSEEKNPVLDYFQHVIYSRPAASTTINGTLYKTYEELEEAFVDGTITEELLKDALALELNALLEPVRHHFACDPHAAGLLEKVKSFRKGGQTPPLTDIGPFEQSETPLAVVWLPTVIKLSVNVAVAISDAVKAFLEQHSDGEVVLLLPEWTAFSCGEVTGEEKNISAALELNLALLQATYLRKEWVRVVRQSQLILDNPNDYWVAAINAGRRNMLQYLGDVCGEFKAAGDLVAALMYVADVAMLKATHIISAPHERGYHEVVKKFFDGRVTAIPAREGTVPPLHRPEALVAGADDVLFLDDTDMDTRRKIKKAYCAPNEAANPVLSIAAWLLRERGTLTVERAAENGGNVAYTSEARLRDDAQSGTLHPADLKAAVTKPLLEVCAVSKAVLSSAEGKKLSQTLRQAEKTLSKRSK
Description: Trypanosoma cruzi tyrosyl tRNA synthetase (TcYRS) _High Tyrosine SOP. Further: in the data most compounds retested in dose-response had high values. In kind it is functional. To be noted: 30 µM.

Experiment [9] addresses T4, Tyrosyl-tRNA synthetase, putative (Trypanosoma cruzi (strain CL Brener)). Description: Trypanosoma cruzi tyrosyl tRNA synthetase (TcYRS) SOP. As to conditions: 30 µM. The class given is functional.
The target of experiment [10] is Chromo domain-containing protein 1 (Saccharomyces cerevisiae (strain ATCC 204508 / S288c) (Baker's yeast)) (UniProt P32657). Description: ScCHD-1 Enzyme Inhibition Assay. Further: in the data most compounds retested in dose-response had high values. The class given is functional. To be noted: 30 µM.
Sequence of Chromo domain-containing protein 1 (Saccharomyces cerevisiae (strain ATCC 204508 / S288c) (Baker's yeast)) (P32657 whole entry, the tested form may be a part): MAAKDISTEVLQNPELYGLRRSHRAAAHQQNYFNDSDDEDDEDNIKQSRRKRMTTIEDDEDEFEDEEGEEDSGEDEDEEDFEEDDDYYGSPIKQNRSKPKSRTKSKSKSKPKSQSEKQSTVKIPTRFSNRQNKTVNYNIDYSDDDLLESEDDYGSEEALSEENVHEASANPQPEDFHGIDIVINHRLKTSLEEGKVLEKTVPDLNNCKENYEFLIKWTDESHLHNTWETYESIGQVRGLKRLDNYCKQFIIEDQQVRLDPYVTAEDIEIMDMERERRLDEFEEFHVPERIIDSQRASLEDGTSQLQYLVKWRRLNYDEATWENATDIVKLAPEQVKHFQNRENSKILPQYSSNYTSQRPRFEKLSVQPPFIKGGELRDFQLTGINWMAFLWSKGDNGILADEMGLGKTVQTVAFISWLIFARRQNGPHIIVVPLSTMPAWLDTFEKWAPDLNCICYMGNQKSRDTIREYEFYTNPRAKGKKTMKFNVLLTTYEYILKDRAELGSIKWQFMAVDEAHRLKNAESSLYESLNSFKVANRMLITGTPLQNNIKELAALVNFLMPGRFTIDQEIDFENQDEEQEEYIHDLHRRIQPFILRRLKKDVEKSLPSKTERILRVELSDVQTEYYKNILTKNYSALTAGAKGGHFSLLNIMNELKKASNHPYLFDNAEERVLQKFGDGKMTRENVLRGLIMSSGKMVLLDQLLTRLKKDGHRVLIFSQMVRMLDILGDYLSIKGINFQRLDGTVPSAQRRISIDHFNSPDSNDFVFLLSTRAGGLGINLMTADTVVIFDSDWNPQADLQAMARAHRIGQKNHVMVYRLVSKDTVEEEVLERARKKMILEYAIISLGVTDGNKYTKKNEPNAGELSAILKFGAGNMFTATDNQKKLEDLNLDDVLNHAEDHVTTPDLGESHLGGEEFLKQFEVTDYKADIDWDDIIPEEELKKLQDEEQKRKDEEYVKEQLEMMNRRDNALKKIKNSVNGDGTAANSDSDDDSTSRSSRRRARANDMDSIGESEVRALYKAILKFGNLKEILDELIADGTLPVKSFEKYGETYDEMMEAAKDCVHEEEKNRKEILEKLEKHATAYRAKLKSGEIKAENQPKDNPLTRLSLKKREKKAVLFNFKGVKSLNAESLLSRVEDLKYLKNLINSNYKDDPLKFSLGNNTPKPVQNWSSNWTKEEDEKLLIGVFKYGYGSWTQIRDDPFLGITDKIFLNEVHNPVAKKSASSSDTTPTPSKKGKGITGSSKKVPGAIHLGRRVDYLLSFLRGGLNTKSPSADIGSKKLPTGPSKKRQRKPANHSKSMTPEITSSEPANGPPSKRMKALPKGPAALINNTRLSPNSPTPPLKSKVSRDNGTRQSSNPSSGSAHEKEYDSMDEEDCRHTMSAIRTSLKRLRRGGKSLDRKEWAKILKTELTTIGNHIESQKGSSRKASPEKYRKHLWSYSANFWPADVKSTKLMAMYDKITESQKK

`Cc1cc(C)n(CC2CCCN2CCc2ccncc2)n1` (stereo not given): the Percent Effect in experiment [1] was -5.42%; in experiment [2], 7.69%; in experiment [3] it was -18.5%; in experiment [4] it was 12.5%; in experiment [5], -2.87%; in [6], 17.1%. Also, the Percent Effect in experiment [7] was 5.12%; in experiment [8], 3.35%; in experiment [9] it was 20.5%; in [10] it was -3.37%.
On to `COc1ccc(C(C)NC(=O)Cn2ccc(=O)n(C)c2=O)cc1OC` (stereo not given), for which the Percent Effect is -2.49% in [1]; 7.79% in [2]; 11% in [3]; -2.8% in [4]; 3.48% in [5]; 9.65% in [6]. The Percent Effect in experiment [7] is 17.1%; in experiment [8] it was 8.82%; in experiment [9], 18.8%; in [10], -4.91%.
In the case of `COCCNC(=O)Nc1ccc(F)c(C(N)=O)c1`, the Percent Effect is 2.83% in experiment [1]; 15.6% in experiment [2]; -5.71% in experiment [3]; -5.04% in experiment [4]; 0.615% in experiment [5]; 8.42% in experiment [6]. Also, the Percent Effect in experiment [7] was 8.95%; in [8] it was 9.8%; in experiment [9] it was 16.5%; in experiment [10], -12.2%.
Turning to `CCn1ccnc1CNCC1CCCN1c1cc(NC)ncn1` (stereo not given), the Percent Effect is -2.03% in experiment [1]; 0% in [2]; 1.76% in experiment [3]; -5.62% in experiment [4]; 2.66% in [5]; 4.5% in experiment [6]. The Percent Effect in experiment [7] is 12.1%; in experiment [8], 4.74%; in [9], 5.13%; in experiment [10], -7.63%.
Turning to `CC(NC(=O)CCn1cncn1)c1nnc2n1CCCCC2` (stereo not given), the Percent Effect in [1] was -3.71%; in [2] it was 20.8%; in experiment [3], 8.71%; in experiment [4] it was 5.04%; in [5] it was 10.4%; in experiment [6], 1.93%. The Percent Effect is 17.2% in [7], 3.92% in experiment [8], 18.8% in experiment [9] and -8.72% in experiment [10].
`c1cc(CN2Cc3nnn(CC4CC4)c3C(COCC3CC3)C2)co1` (stereo not given): the Percent Effect is -5.88% in experiment [1]; 3.9% in experiment [2]; 10.3% in experiment [3]; 9.83% in experiment [4]; -8.1% in experiment [5]; 9.62% in experiment [6]. Also, the Percent Effect in experiment [7] is -0.188%; in experiment [8], 3.68%; in experiment [9], 12.8%; in [10], 2.41%.
For the compound `CCOCC1CN(Cc2ccc(OC)cc2)Cc2nn(C)cc21` (stereo not given), the Percent Effect was -9.46% in [1]; 3.9% in experiment [2]; 2.27% in experiment [3]; -1.46% in experiment [4]; 0.405% in experiment [5]; 9.62% in experiment [6]. Moreover, the Percent Effect in [7] came to 15.7%; in [8] it was 2.63%; in [9], 2.56%; in [10], 0.496%.
Regarding `c1ccc(CN2CCc3nnc(CN4CCCCC4)n3CC2)nc1`, the Percent Effect was -8.66% in [1]; 1.3% in experiment [2]; -4.58% in [3]; -3.41% in experiment [4]; -4.86% in experiment [5]; 18.1% in experiment [6]. The Percent Effect in experiment [7] was 0.921%; in experiment [8], 0.526%; in [9], 2.56%; in experiment [10], -0.472%.
In the case of `Cc1cc2cc(C(=O)N3CC[C@H](O)[C@]4(CCCO4)C3)ccc2o1`, the Percent Effect in experiment [1] was -4.25%; in experiment [2], 17.3%; in experiment [3] it was 3.44%; in experiment [4] it was 2.17%; in experiment [5], -3.1%; in [6], 8.37%. Moreover, the Percent Effect was -3.08% in experiment [7], 6.35% in experiment [8], 12.5% in [9] and -20.9% in experiment [10].
Turning to `Cc1cc(C(=O)O)cc(S(=O)(=O)Nc2ccc3c(c2)OCO3)c1C`, the Percent Effect in [1] was -0.174%; in [2], 2.56%; in experiment [3], -9.72%; in experiment [4], 2.91%; in [5] it was 3.69%; in [6], 19.7%. Moreover, the Percent Effect is -15.4% in experiment [7], -4.31% in experiment [8], 10.8% in [9] and -3.33% in experiment [10].
